# Experimental data taken from the supplement of paper PMC8975748.
# Where a name gives a salt, the structure may show the parent alone. ± gives the standard deviation of the averaged measurements.
# Tests used:
# [1] = tested on: Saccharomyces cerevisiae BY4741 SeMeCo community; assay: mean cell size (pixel area) (pixels); higher = larger cells; settings: 10 µM; 24 h; SM minimal medium
# Summary of the method: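 In this assay, mean cell pixel area per well was obtained from automated confocal images of paraformaldehyde-fixed yeast analysed in Harmony. The cells were a Saccharomyces cerevisiae BY4741 community with four plasmids, each complementing one auxotrophy and carrying a fluorescent marker, grown for 24 h in SM medium with drug at a final 10 µM in 384-well plates. Values are averaged across 3 replicates. Same SeMeCo high-content imaging drug screen: Selleck FDA-approved drugs at 10 µM, 24 h in SM medium, 384-well plates, 3 replicates.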
# [2] = tested on: Saccharomyces cerevisiae BY4741 SeMeCo community; assay: z-score of prototroph abundance vs DMSO median; higher = larger share of this subpopulation than in DMSO controls; settings: 10 µM; 24 h; SM minimal medium; subpopulation (auxotrophy): Prototroph
# Summary of the method: (§1)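 Four plasmids, each restoring a single auxotrophy and encoding a distinct fluorescent protein, were carried by a Saccharomyces cerevisiae BY4741 community. After overnight growth to OD600 1.0 and dilution to 0.3, 70 µl per well was grown for 24 h in minimal SM medium on 384-well plates acoustically predosed with library drugs at 10 µM final. Following paraformaldehyde fixation, automated confocal microscopy was used, with single-auxotroph fluorescent strains defining thresholds and autofluorescence correction. Subpopulation abundance was then scored as a z-score against the vehicle-well median.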
# [3] = tested on: Saccharomyces cerevisiae BY4741 SeMeCo community; assay: z-score of subpopulation abundance vs DMSO median, subpopulation auxotrophic for M; higher = larger share of this subpopulation than in DMSO controls; settings: 10 µM; 24 h; SM minimal medium; subpopulation (auxotrophy): M
# Summary of the method: as §1
# [4] = tested on: Saccharomyces cerevisiae BY4741 SeMeCo community; assay: z-score of subpopulation abundance vs DMSO median, subpopulation auxotrophic for U; higher = larger share of this subpopulation than in DMSO controls; settings: 10 µM; 24 h; SM minimal medium; subpopulation (auxotrophy): U
# Summary of the method: as §1
# [5] = tested on: Saccharomyces cerevisiae BY4741 SeMeCo community; assay: z-score of subpopulation abundance vs DMSO median, subpopulation auxotrophic for H; higher = larger share of this subpopulation than in DMSO controls; settings: 10 µM; 24 h; SM minimal medium; subpopulation (auxotrophy): H
# Summary of the method: as §1
# [6] = tested on: Saccharomyces cerevisiae BY4741 SeMeCo community; assay: z-score of subpopulation abundance vs DMSO median, subpopulation auxotrophic for HLM; higher = larger share of this subpopulation than in DMSO controls; settings: 10 µM; 24 h; SM minimal medium; subpopulation (auxotrophy): HLM
# Summary of the method: as §1
# [7] = tested on: Saccharomyces cerevisiae BY4741 SeMeCo community; assay: z-score of subpopulation abundance vs DMSO median, subpopulation auxotrophic for HUM; higher = larger share of this subpopulation than in DMSO controls; settings: 10 µM; 24 h; SM minimal medium; subpopulation (auxotrophy): HUM
# Summary of the method: as §1
# [8] = tested on: Saccharomyces cerevisiae BY4741 SeMeCo community; assay: z-score of subpopulation abundance vs DMSO median, subpopulation auxotrophic for LUM; higher = larger share of this subpopulation than in DMSO controls; settings: 10 µM; 24 h; SM minimal medium; subpopulation (auxotrophy): LUM
# Summary of the method: as §1
# [9] = tested on: Saccharomyces cerevisiae BY4741 SeMeCo community; assay: z-score of subpopulation abundance vs DMSO median, subpopulation auxotrophic for HLUM; higher = larger share of this subpopulation than in DMSO controls; settings: 10 µM; 24 h; SM minimal medium; subpopulation (auxotrophy): HLUM
# Summary of the method: as §1
# [10] = tested on: Saccharomyces cerevisiae BY4741 SeMeCo community; assay: z-score of subpopulation abundance vs DMSO median, subpopulation auxotrophic for LU; higher = larger share of this subpopulation than in DMSO controls; settings: 10 µM; 24 h; SM minimal medium; subpopulation (auxotrophy): LU
# Summary of the method: as §1
# [11] = tested on: Saccharomyces cerevisiae BY4741 SeMeCo community; assay: z-score of subpopulation abundance vs DMSO median, subpopulation auxotrophic for LM; higher = larger share of this subpopulation than in DMSO controls; settings: 10 µM; 24 h; SM minimal medium; subpopulation (auxotrophy): LM
# Summary of the method: as §1
# [12] = tested on: Saccharomyces cerevisiae BY4741 SeMeCo community; assay: z-score of subpopulation abundance vs DMSO median, subpopulation auxotrophic for HM; higher = larger share of this subpopulation than in DMSO controls; settings: 10 µM; 24 h; SM minimal medium; subpopulation (auxotrophy): HM
# Summary of the method: as §1
# [13] = tested on: Saccharomyces cerevisiae BY4741 SeMeCo community; assay: z-score of subpopulation abundance vs DMSO median, subpopulation auxotrophic for HU; higher = larger share of this subpopulation than in DMSO controls; settings: 10 µM; 24 h; SM minimal medium; subpopulation (auxotrophy): HU
# Summary of the method: as §1
# [14] = tested on: Saccharomyces cerevisiae BY4741 SeMeCo community; assay: z-score of subpopulation abundance vs DMSO median, subpopulation auxotrophic for UM; higher = larger share of this subpopulation than in DMSO controls; settings: 10 µM; 24 h; SM minimal medium; subpopulation (auxotrophy): UM
# Summary of the method: as §1
# [15] = tested on: Saccharomyces cerevisiae BY4741 SeMeCo community; assay: z-score of subpopulation abundance vs DMSO median, subpopulation auxotrophic for HL; higher = larger share of this subpopulation than in DMSO controls; settings: 10 µM; 24 h; SM minimal medium; subpopulation (auxotrophy): HL
# Summary of the method: as §1
# [16] = tested on: Saccharomyces cerevisiae BY4741 SeMeCo community; assay: z-score of subpopulation abundance vs DMSO median, subpopulation auxotrophic for L; higher = larger share of this subpopulation than in DMSO controls; settings: 10 µM; 24 h; SM minimal medium; subpopulation (auxotrophy): L
# Summary of the method: as §1
SMILES,mean cell size [1],z-score of prototroph abundance [2],z-score of subpopulation abundance [3],z-score of subpopulation abundance [4],z-score of subpopulation abundance [5],z-score of subpopulation abundance [6],z-score of subpopulation abundance [7],z-score of subpopulation abundance [8],z-score of subpopulation abundance [9],z-score of subpopulation abundance [10],z-score of subpopulation abundance [11],z-score of subpopulation abundance [12],z-score of subpopulation abundance [13],z-score of subpopulation abundance [14],z-score of subpopulation abundance [15],z-score of subpopulation abundance [16]
CCC1(C)CC(=O)NC1=O (stereo unspecified) [Ethosuximide],12.6 ± 0.19,-0.06,-0.27,0.64,-0.94,0.8,-0.44,1.11,0.48,–,–,–,–,–,–,–
COC(=O)C1=C(C)NC(C)=C(C(=O)OC)C1c1ccccc1[N+](=O)[O-] [Nifedipine],12.5 ± 0.2,-0.35,0.13,–,0.64,–,-0.1,0.34,1.1,0.14,0.48,-0.14,-0.68,0.26,-0.95,–
OCCOc1ccc(/C(=C(/CCCl)c2ccccc2)c2ccccc2)cc1 [Ospemifene],12.7 ± 0.24,0.59,0.43,-0.86,0.74,-0.21,-0.62,–,-0.5,–,-0.34,1.37,-0.18,-0.91,0.7,-0.6
Oc1ccc([C@H]2COc3cc(O)ccc3C2)cc1 [Equol],12.4 ± 0.17,0.13,0.37,-0.12,-0.53,-0.88,-0.27,-0.14,0.35,–,0.45,0.47,-0.01,0.05,-0.02,-0.21
CC(=O)C1C(=O)C=C(C)OC1=O (stereo unspecified) [Sodium dehydroacetate],–,-1.07,0.37,1.63,-1.35,0.13,-0.21,1.14,1.61,–,0.56,0.2,0.24,0.54,0.4,1.59
NC(=O)N1c2ccccc2CC(=O)c2ccccc21 [Oxcarbazepine],12.4 ± 0.25,0.37,-0.31,0.16,-0.49,–,0.19,–,0.1,-0.37,0.14,–,–,0.07,-0.1,-0.68
Cc1cc(O)c(C(=O)N[C@@H](C(=O)N[C@@H]2C(=O)N3C(C(=O)O)=C(CSc4nnnn4C)CS[C@H]23)c2ccc(O)cc2)cn1 [Cefpiramide sodium],12.3 ± 0.13,-0.28,–,0.61,-0.05,-0.6,-0.35,-0.42,-0.55,-0.12,–,0.57,0.5,0.29,0.18,-0.92
CC[C@H]1OC(=O)[C@H](C)[C@@H](O[C@H]2C[C@@](C)(OC)[C@@H](O)[C@H](C)O2)[C@H](C)[C@@H](O[C@@H]2O[C@H](C)C[C@H](N(C)C)[C@H]2O)[C@](C)(O)C[C@@H](C)C(=O)[C@H](C)[C@@H](O)[C@]1(C)O [Erythromycin],–,–,0.24,-1.28,1,0.66,–,1.19,0.28,–,1.38,0.91,-0.18,-0.8,2.42,1.96
CC(C(=O)O)c1cccc(C(=O)c2ccccc2)c1 (stereo unspecified) [Ketoprofen],12.4 ± 0.2,–,-0.04,-0.65,0.99,–,–,1.22,1.1,–,1.24,–,-0.66,-0.3,–,1.73
CN[C@@H]1[C@@H](O)[C@@H](O[C@@H]2[C@@H](O)[C@H](O[C@H]3O[C@H](CN)[C@@H](O)[C@H](O)[C@H]3O)[C@@H](N)C[C@H]2NC(=O)[C@@H](O)CN)OC[C@]1(C)O [Isepamicin Sulphate],12.1 ± 0.21,-0.32,0,1.4,-0.38,-0.7,0.82,0.03,-0.09,-0.44,-0.22,-0.49,1.15,1.19,–,–
C[C@@H](O)[C@H]1C(=O)N2C(C(=O)O)=C(S[C@@H]3CN[C@H](CNS(N)(=O)=O)C3)[C@H](C)[C@H]12 [Doripenem Hydrate],12.38 ± 0.092,0.39,–,0.2,-0.3,-0.78,-0.79,-0.2,-1.04,0.22,-0.44,–,-0.19,-0.42,-0.25,0.82
C[C@@H](O)[C@H]1C(=O)N2C(C(=O)O)=C([C@H]3CCCO3)S[C@H]12 [Faropenem Sodium],12.39 ± 0.088,-1.08,0.61,1.08,–,–,0.59,0.85,-0.05,0.29,-0.23,0.48,0.81,1.27,–,–
CCN1CCN(c2cc3c(cc2F)c(=O)c(C(=O)O)cn3C2CC2)CC1 [Enrofloxacin],12.04 ± 0.1,0.16,0.24,0.01,-0.13,–,0.02,-0.06,-0.35,-0.21,0.01,-0.25,0.07,0,-0.47,-0.5
CC1=C(C(=O)O)N2C(=O)[C@@H](NC(=O)[C@H](N)C3=CCC=CC3)[C@H]2SC1 [Cefradine],12.12 ± 0.02,0.86,-0.36,0.07,-0.04,0.04,-0.79,-0.81,0.1,–,–,–,–,-0.6,0.06,0.14
CCc1nc(N)nc(N)c1-c1ccc(Cl)cc1 [Pyrimethamine],12.3 ± 0.38,0.23,-0.13,-0.01,-0.47,-0.3,0.42,0.49,-0.2,–,0.19,–,-0.29,-0.1,-0.25,-0.63
CO[C@@H]1[C@@H](OC(N)=O)[C@@H](O)[C@H](Oc2ccc3c(O)c(NC(=O)c4ccc(O)c(CC=C(C)C)c4)c(=O)oc3c2C)OC1(C)C [Novobiocin Sodium],12.7 ± 0.19,-1.53,-0.26,0.65,1.97,0.81,2.57,1.43,0.56,0.73,-0.47,1.59,2.61,0.58,1.28,–
CN(C)CCC=C1c2ccccc2C=Cc2ccccc21 [Cyclobenzaprine HCl],12.59 ± 0.046,-0.37,0,1.16,-0.68,0.13,–,-0.09,–,-0.04,0.01,-0.88,0.59,1.09,-0.13,–
COC(=O)C1=C(C)NC(C)=C(C(=O)OC2CCCN(Cc3ccccc3)C2)C1c1cccc([N+](=O)[O-])c1 (stereo unspecified) [Benidipine HCl],12.4 ± 0.23,-0.13,–,-1.06,0.92,0.06,0.12,0.29,-0.21,0.07,1.8,0.86,-0.01,-0.42,1.55,1.12
COc1c(N2C[C@@H]3CCCN[C@@H]3C2)c(F)cc2c(=O)c(C(=O)O)cn(C3CC3)c12 [Moxifloxacin HCl],12.3 ± 0.15,–,0.89,-0.98,0.53,–,0.22,0.77,1.08,-0.22,2.74,–,-0.55,-0.68,1.26,2.07
CNCc1cc(-c2ccccc2F)n(S(=O)(=O)c2cccnc2)c1 [Vonoprazan Fumarate (TAK-438)],12.3 ± 0.26,0,0.45,0.84,-0.55,–,-0.68,-0.32,-0.37,-0.72,-0.98,-0.52,–,-0.09,-1.38,–
C1CCN2C[C@@H]3C[C@@H](CN4CCCC[C@@H]34)[C@H]2C1 [(-)-Sparteine Sulfate],–,0.31,-0.03,-0.7,1.38,–,0.1,-0.1,-0.92,-0.85,-0.13,0.08,-0.03,0.01,1.4,-0.01
COC(=O)C1=C(C)NC(C)=C(C(=O)OCCN2CCN(C(c3ccccc3)c3ccccc3)CC2)C1c1cccc([N+](=O)[O-])c1 (stereo unspecified) [Manidipine],12 ± 0.18,-1.43,–,-1.02,2.53,0.64,2.11,0.72,0.6,-1.04,–,2.14,0.65,-0.6,2.76,0.96
